This passage reports composite z-score and z-score results from PubChem BioAssay.

Molecules are shown by their SMILES. Calls of active or inactive are those of the source.

The nature of assay [1]: small molecules captured by biotinylated probe aFSTL3 – biochemical, small-molecule microarray, fluorescence 635/667, stem cell growth factor project, primary screen (AID 1064).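 Also: measures binding of the biotinylated anti-FSTL3 antibody to printed compounds.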 To be noted: higher = more signal.
Assay [2] can be described thus: binders from COS7 lysate, DM2A8 probe, primary screen, torsin A project, cell lysate, small-molecule microarray, fluorescence 635/667 (AID 1065). The following applies: higher = more signal, COS7 lysate expressing mutant human TOR1A.
Assay [3] is described as follows: small molecules captured by biotinylated probe aFGF2 – biochemical, small-molecule microarray, fluorescence 635/667, stem cell growth factor project, primary screen (AID 1067).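 Also: measures binding of biotinylated aFGF2 protein to printed compounds on slides; z-score merges feature fluorescence and signal-to-noise across triplicate slides.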 To be noted: higher = more signal.
Assay [4] is described as follows: small molecules captured by biotinylated probe aFGF10 – biochemical, small-molecule microarray, fluorescence 635/667, stem cell growth factor project, primary screen (AID 1071).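 Also: score merges 667 nm spot intensity and signal to noise from triplicate slides.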 The following applies: higher = more signal.
The target in assay [5] is Neurogenic locus notch homolog protein 2 (Homo sapiens) (UniProt Q04721). As to the kind of experiment: small molecules binding Notch2 protein – biochemical, small-molecule microarray, 635 nm fluorescence, stem cell growth factors, primary screen (AID 1073). To be noted: higher = more signal.
Assay [6] concerns the target Pro-neuregulin-1, membrane-bound isoform (Homo sapiens) (UniProt Q02297). As to the kind of experiment: small molecules binding neuregulin-1 protein – biochemical, small-molecule microarray, fluorescence 635/667, psychiatric disease protein project, primary screen (AID 1075).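 Also: score combines 667 nm spot fluorescence with signal to noise.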 To be noted: NRG1 binding, 635 nm fluorescence, higher = more signal.
Assay [7] has as its system Neuregulin-1 EGF-like domain. In words: small molecules binding NRG1 EGF domain – biochemical, small-molecule microarray, 635 nm fluorescence, primary screen (AID 1081).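 Also: binding of the protein to compounds printed on small-molecule microarray slides.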 The following applies: higher = more signal.
A short description of assay [8]: FRG1 expression reporter modulators in myotubes – cell-based, C2C12 myotubes, firefly/Renilla luciferase, luminescence, FRG1 inhibition for FSHD, primary screen (AID 1084). To be noted: FRG1 promoter luciferase, higher = more signal, called active from +8 up or from −8 down.
Assay [9] in a line: small molecules captured by biotinylated probe aFST – biochemical, small-molecule microarray, fluorescence 635/667, stem cell growth factor project, primary screen (AID 1086).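 Also: score merges 667 nm fluorescence with signal-to-noise of each printed compound spot.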 The following applies: higher = more signal.
Assay [10] can be described thus: binders of probe aHhip on microarray, primary screen, stem cell growth factor project, biochemical, small-molecule microarray, fluorescence 635/667 (AID 1087).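 Also: score merges spot fluorescence at 667nm with spot signal to noise ratio.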 The following applies: higher = more signal.
Assay [11] relates to PRMT1 (protein arginine N-methyltransferase 1). As to the kind of experiment: small molecules binding arginine methyltransferase PRMT1 – biochemical, small-molecule microarray, 635 nm fluorescence, primary screen (AID 1088).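 Also: binding of Prmt1 protein to compounds spotted on small-molecule microarray slides.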 To be noted: higher = more signal.
Assay [12] is described as follows: growth effects on S. cerevisiae YJM789 – YJM789 clinical isolate, OD600, 24 h, basal, primary screen (AID 1089).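 Also: growth of clinical yeast isolate S. cerevisiae YJM 789 seeded 1000 cells per well; test concentration not given here.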 To be noted: higher = more signal, called active from +8 up or from −8 down.
Assay [13] can be described thus: S. pombe growth modifiers, basal conditions – strain 972, OD600, 24 h, no modulator, primary screen (AID 1090).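 Also: basal condition with compound alone and no growth modifier present; test concentration not given here.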 The following applies: S. pombe 972 growth, higher = more signal, called active from +8 up or from −8 down.
Assay [14] in a line: budding yeast growth modifiers under rapamycin – strain BY4716, OD600, 96 h, primary screen (AID 1091). Also: test concentration not given here. The following applies: S. cerevisiae BY4716 + rapamycin, higher = more signal, called active from +8 up or from −8 down.
Assay [15] addresses Torsin-1A-interacting protein 2 (Homo sapiens) (UniProt Q8NFQ8). In words: small molecules binding lysate-expressed LULL1 – cell lysate, human LULL1 lysate, 635/667 nm fluorescence, primary screen (AID 1092).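 Also: probe is lysate of COS7 cells overexpressing human LULL1; score merges per-feature 667 nm fluorescence with signal-to-noise.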 The following applies: small-molecule microarray, hLULL1 lysate binding, 635 nm fluorescence; higher = more signal.
Assay [16] is described as follows: optical density change of DRC41 E. coli – strain DRC41, OD650, 24 h, E. coli filamentation project, primary screen (AID 1093).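 Also: MC1000 strain lacking acrAB efflux and sulA so SOS filamentation is blocked; test concentration not given here.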 To be noted: E. coli DRC41 growth, higher = more signal, called active from +8 up or from −8 down.
Assay [17] can be described thus: probe aLefty2 binding to arrayed compounds – biochemical, biotinylated probe, 635/667 nm fluorescence, primary screen (AID 1094).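 Also: score merges spot fluorescence near 667 nm with spot signal-to-noise ratio.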 To be noted: small-molecule microarray, higher = more signal.
Assay [18] deals with Noggin (protein binding on small-molecule microarray). As to the kind of experiment: small molecules binding Noggin protein – biochemical, 635/667 nm fluorescence, primary screen (AID 1095).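 Also: score merges 667 nm feature fluorescence with signal to noise over triplicate slides.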 The following applies: 635 nm fluorescence, higher = more signal.
In assay [19] the target is Neurogenic locus notch homolog protein 3 (Homo sapiens) (UniProt Q9UM47). In words: small molecules binding NOTCH3 protein – biochemical, 635/667 nm fluorescence, primary screen (AID 1096). The following applies: small-molecule microarray, 635 nm fluorescence, higher = more signal.
Assay [20] can be described thus: probe aEGFR binding to arrayed compounds – biochemical, biotinylated probe, 635/667 nm fluorescence, primary screen (AID 1097).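 Also: probe is a biotinylated anti-EGFR antibody binding compounds printed on slides; score combines fluorescence near 667 nm and signal to noise of each spot.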 To be noted: small-molecule microarray, higher = more signal.

Pro-neuregulin-1, membrane-bound isoform (Homo sapiens), sequence (Q02297 whole entry, looked up, the tested form may be a part, canonical isoform): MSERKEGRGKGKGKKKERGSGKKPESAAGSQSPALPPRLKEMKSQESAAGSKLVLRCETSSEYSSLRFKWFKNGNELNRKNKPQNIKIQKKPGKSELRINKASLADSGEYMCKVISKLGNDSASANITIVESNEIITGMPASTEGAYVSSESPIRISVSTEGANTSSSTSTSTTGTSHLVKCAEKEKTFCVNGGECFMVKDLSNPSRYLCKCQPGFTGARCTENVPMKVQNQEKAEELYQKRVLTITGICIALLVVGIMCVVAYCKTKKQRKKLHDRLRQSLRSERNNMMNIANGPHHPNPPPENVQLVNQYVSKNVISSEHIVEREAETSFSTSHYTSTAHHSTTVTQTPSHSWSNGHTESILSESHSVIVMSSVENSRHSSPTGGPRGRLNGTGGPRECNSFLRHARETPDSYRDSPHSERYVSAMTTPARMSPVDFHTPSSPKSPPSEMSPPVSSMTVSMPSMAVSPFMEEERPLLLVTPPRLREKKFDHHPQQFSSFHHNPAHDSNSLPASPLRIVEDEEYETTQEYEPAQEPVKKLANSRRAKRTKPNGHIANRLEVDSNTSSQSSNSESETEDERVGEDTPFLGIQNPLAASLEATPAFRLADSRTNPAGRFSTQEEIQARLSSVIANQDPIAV
Neurogenic locus notch homolog protein 2 (Homo sapiens), sequence (Q04721 whole entry, looked up, canonical isoform): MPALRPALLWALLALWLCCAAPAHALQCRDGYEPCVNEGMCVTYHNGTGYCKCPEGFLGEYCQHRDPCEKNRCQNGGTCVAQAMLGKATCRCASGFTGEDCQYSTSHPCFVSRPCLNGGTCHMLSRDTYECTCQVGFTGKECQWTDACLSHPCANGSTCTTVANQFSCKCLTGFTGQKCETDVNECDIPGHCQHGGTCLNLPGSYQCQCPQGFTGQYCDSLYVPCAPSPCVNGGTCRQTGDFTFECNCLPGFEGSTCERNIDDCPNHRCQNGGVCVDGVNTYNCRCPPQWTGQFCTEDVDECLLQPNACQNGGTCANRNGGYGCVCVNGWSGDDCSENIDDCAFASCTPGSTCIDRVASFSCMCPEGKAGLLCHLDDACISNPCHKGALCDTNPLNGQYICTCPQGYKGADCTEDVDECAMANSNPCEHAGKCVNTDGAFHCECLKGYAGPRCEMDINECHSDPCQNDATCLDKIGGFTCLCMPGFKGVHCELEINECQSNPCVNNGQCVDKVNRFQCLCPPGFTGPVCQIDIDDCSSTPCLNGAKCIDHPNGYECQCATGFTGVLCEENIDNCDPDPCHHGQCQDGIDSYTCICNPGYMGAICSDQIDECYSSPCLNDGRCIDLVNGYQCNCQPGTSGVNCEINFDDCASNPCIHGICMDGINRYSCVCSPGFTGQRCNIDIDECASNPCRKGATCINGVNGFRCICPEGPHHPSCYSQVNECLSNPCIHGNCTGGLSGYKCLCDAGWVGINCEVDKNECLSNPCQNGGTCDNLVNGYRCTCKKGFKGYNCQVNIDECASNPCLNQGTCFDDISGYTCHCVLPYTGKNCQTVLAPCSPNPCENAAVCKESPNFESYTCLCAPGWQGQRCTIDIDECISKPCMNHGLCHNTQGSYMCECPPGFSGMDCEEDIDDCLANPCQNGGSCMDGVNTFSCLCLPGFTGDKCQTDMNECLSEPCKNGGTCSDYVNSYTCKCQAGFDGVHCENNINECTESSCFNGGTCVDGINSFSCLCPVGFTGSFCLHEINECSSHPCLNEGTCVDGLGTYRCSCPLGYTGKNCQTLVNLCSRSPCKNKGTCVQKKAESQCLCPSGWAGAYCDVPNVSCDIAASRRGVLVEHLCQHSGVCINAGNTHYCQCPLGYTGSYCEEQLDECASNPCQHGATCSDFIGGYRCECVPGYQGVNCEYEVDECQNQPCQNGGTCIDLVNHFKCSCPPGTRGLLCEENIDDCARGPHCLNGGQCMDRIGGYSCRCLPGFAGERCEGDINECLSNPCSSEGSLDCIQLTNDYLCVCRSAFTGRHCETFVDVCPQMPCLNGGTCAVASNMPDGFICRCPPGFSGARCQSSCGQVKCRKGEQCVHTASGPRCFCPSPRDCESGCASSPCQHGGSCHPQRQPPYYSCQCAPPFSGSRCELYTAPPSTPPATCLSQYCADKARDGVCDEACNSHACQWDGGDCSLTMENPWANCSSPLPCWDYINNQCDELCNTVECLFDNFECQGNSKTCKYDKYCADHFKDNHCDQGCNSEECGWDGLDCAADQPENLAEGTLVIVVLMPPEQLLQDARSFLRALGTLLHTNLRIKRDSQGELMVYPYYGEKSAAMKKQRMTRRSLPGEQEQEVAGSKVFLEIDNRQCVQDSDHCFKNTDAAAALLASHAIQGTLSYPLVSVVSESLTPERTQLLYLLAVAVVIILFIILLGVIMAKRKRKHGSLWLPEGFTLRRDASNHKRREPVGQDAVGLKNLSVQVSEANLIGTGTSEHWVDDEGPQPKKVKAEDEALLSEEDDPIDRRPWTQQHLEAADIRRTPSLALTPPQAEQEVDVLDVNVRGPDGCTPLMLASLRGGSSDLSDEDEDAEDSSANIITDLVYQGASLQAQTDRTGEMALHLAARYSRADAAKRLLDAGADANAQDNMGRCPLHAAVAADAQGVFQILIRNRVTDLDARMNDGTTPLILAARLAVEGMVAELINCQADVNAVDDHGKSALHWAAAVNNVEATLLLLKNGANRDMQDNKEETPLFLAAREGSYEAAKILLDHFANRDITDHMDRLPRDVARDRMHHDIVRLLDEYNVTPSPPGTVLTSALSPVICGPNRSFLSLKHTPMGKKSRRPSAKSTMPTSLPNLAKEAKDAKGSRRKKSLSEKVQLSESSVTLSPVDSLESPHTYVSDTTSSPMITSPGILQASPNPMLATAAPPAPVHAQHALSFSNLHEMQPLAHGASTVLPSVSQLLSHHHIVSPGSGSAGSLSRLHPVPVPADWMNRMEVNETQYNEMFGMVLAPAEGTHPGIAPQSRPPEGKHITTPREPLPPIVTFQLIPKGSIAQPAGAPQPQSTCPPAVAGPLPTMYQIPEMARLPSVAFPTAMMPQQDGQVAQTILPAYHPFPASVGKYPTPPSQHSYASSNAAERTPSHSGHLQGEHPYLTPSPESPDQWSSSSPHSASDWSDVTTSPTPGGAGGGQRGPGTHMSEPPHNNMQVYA
Torsin-1A-interacting protein 2 (Homo sapiens), sequence (Q8NFQ8 whole entry, looked up): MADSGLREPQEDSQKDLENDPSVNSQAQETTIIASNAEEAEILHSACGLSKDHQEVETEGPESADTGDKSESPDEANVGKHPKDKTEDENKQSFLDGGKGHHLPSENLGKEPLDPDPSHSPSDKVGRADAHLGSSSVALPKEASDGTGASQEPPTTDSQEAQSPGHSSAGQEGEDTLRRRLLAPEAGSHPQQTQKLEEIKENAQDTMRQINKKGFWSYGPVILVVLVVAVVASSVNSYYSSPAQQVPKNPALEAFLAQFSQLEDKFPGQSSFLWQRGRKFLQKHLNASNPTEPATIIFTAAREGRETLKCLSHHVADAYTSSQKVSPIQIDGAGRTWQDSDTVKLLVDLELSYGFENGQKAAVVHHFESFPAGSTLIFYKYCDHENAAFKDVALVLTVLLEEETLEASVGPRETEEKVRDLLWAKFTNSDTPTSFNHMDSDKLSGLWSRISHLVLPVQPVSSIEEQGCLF

With `Cc1ccc(S[C@]2(C(=O)NC3CC3)CC(=O)N(Cc3ccccc3)[C@@H]2c2ccc(CO)cc2)cc1`, the composite z-score is 0.462 in assay [1]; -1.21 in assay [2]; -0.118 in assay [3]; -0.0824 in assay [4]; -0.764 in [5]; -0.419 in assay [6]. Also, the composite z-score was 0.0059 in assay [7]; 0.135 in [9]; -0.247 in assay [10]; 0.0655 in [11]; 2.08 in [15]; 0.0704 in [17]. The composite z-score is -0.347 in [18], -0.462 in assay [19] and -0.0778 in assay [20]. The z-score in assay [8] is -1.17 (inactive); in assay [12], -0.592 (inactive); in assay [13], -0.852 (inactive); in assay [14], -0.168 (inactive); in assay [16] it was -0.445 (inactive).
Consider `COCCOC(=O)N1C(=O)[C@@]2(c3cc(C#CC4(O)CCCCCC4)ccc31)[C@H](C(=O)N1CCCCCCC1)[C@H]1C(=O)O[C@H](c3ccccc3)[C@H](c3ccccc3)N1[C@@H]2c1ccccc1OCCO`, for which the composite z-score in [1] came out at 2.49; in assay [2] it was 0.859; in [3] it was 0.249; in [4] it was 0.298; in assay [5], 1.25; in [6], 1.17. For the same compound, the composite z-score in assay [7] turned out to be 1.28; in assay [9], 2.2; in assay [10] it was 1.04; in [11], 1.48; in assay [15], 3.22; in assay [17], 0.911. The composite z-score in assay [18] is 1.55; in assay [19], 1.05; in assay [20] it was 0.495. Besides, the z-score in assay [8] is 0.25 (inactive); in assay [12], 1.41 (inactive); in [13], -1.07 (inactive); in assay [14] it was 3.73 (inactive); in [16], 0.431 (inactive).
For `[N-]=[N+]=Nc1ccccc1[C@@H]1OC(c2ccc(OCCCO)cc2)=N[C@]1(CCS(=O)(=O)c1ccccc1)C(=O)N1CCOCC1`, the composite z-score was found to be 0.712 in assay [1]; 0.274 in assay [2]; 0.269 in assay [3]; 1.09 in [4]; 1.62 in [5]; 1.95 in assay [6]. Moreover, the composite z-score in assay [7] was 1.24; in [9], 1.89; in [10], -0.123; in assay [11], 1.55; in assay [15] it was 3.59; in assay [17], 0.515. Also, the composite z-score turned out to be 0.417 in assay [18], 1.06 in assay [19] and 0.65 in assay [20]. In addition, the z-score is -0.246 (inactive) in assay [8]; 1.32 (inactive) in [12]; 1.91 (inactive) in [13]; 1.72 (inactive) in [14]; 0.376 (inactive) in assay [16].
With `NC(=O)NCC#Cc1ccc2c(c1)[C@]1(C(=O)N2)[C@H](C(=O)NC[C@H](O)c2ccccc2)[C@H]2C(=O)O[C@H](c3ccccc3)[C@H](c3ccccc3)N2[C@@H]1c1ccc(O)cc1`, the composite z-score in assay [1] was -0.261; in assay [2] it was 0.362; in assay [3], 0.337; in assay [4], 0.896; in [5] it was 0.857; in [6] it was 1.38. Further, the composite z-score in assay [7] came out at 0.983; in assay [9], 0.077; in assay [10] it was 0.356; in assay [11], 1.39; in assay [15], 2.9; in assay [17] it was 0.138. Besides, the composite z-score in [18] was 1.27; in [19] it was 1.13; in assay [20], 0.151. For the same compound, the z-score in [8] was 1.11 (inactive); in [12], 1.94 (inactive); in assay [13], 1.06 (inactive); in assay [14], 3.72 (inactive); in assay [16], -0.412 (inactive).
Regarding `COC(=O)[C@]1(Cc2ccccc2N=[N+]=[N-])N=C(c2ccc(OCCCO)cc2)O[C@@H]1c1ccccc1N=[N+]=[N-]`, the composite z-score in assay [1] was -0.13; in [2], -0.126; in [3], -0.0512; in assay [4], -0.102; in assay [5], 0.374; in assay [6], 0.46. The composite z-score in assay [7] was 1.1; in assay [9], 0.197; in assay [10] it was -0.0994; in assay [11], 0.822; in assay [15], 0.59; in assay [17], -0.166. Further, the composite z-score was 0.347 in assay [18], 0.251 in [19] and -0.0656 in assay [20]. The z-score in assay [8] is 3.58 (inactive); in [12] it was 0.189 (inactive); in [13], -0.0643 (inactive); in assay [14] it was 14.9 (active); in [16], -0.962 (inactive).
